PubChem BioAssay (NCI)
Where “and” joins values, the source holds several entries; their conditions need not be identical. Equal entries are not always repeated. The panel holds about 83,000 compounds, 20% with a hit somewhere; the sample as a whole holds those more often.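 For each line, cells grew in 96-well plates with the test compound present at a single concentration for 48 hours.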 Calls of active or inactive are those of the source. How the source made its calls: active means growth percent below 10; inactive means the rest.

Legend:
Experiment in all cases: NCI-60 one-dose screen, 48 h (100 = growth as untreated, 0 = no growth, -100 = all killed)
Details in all cases: 10 µM unless noted
SR leukemia = tested on: SR leukemia
RPMI-8226 leukemia = tested on: RPMI-8226 leukemia
OVCAR-8 ovarian = tested on: OVCAR-8 ovarian
OVCAR-5 ovarian = tested on: OVCAR-5 ovarian
OVCAR-4 ovarian = tested on: OVCAR-4 ovarian
SK-OV-3 ovarian = tested on: SK-OV-3 ovarian
IGROV1 ovarian = tested on: IGROV1 ovarian
OVCAR-3 ovarian = tested on: OVCAR-3 ovarian
HS 578T breast = tested on: HS 578T breast
NCI/ADR-RES ovarian = tested on: NCI/ADR-RES ovarian

Measured: growth

O=S(=O)(Nc1cc(Sc2cccc3cccnc23)c(O)c2ccccc12)c1ccc(F)cc1
inactive: OVCAR-5 ovarian 38.9% | SK-OV-3 ovarian 50.8% | HS 578T breast 50%
active: SR leukemia 4.77% | RPMI-8226 leukemia -12.8% | OVCAR-8 ovarian 5.74% | OVCAR-4 ovarian -99% | IGROV1 ovarian 1.46% | OVCAR-3 ovarian -87.6% | NCI/ADR-RES ovarian 3.32%

Cc1cc2nc(C(Cl)Cl)nc(-c3ccc(Cl)cc3)n2n1
inactive: OVCAR-8 ovarian 12.8%
active: SR leukemia 9.87% | RPMI-8226 leukemia -7.69% | OVCAR-5 ovarian -0.203% | OVCAR-4 ovarian -19.6% | SK-OV-3 ovarian -6.97% | IGROV1 ovarian 5.11% | OVCAR-3 ovarian -26.6% | HS 578T breast -32% | NCI/ADR-RES ovarian -6.58%

CN(C)c1ccc2nc3ccc(=O)cc-3sc2c1
active: OVCAR-4 ovarian 2.9% | OVCAR-3 ovarian -7.17% and -6.79%
7.73% (active) and 17.9% (inactive): SR leukemia
inactive: RPMI-8226 leukemia 12.8% and 13.8% | OVCAR-5 ovarian 86.6% and 88.5% | SK-OV-3 ovarian 81.7% and 93.7% | IGROV1 ovarian 50.2% and 57.1% | HS 578T breast 79.4% and 79.2% | NCI/ADR-RES ovarian 14.7% and 46.2%
28.1% (inactive) and 6.61% (active): OVCAR-8 ovarian

CN1CCN(C(=O)OCc2nc3c(N4CCOCC4)nc(Cl)nc3n2C)CC1
inactive: SK-OV-3 ovarian 69.9%
active: SR leukemia -28% | RPMI-8226 leukemia -28.2% | OVCAR-8 ovarian -80.3% | OVCAR-5 ovarian -73.7% | OVCAR-4 ovarian -39.5% | IGROV1 ovarian -95.4% | OVCAR-3 ovarian -80.4% | HS 578T breast -31.2% | NCI/ADR-RES ovarian -1.09%

O=C1/C(=C/c2ccc(-c3ccccc3C(F)(F)F)o2)SC(=S)N1CCc1ccc(O)cc1
inactive: SR leukemia 14.2% | RPMI-8226 leukemia 69.8% | OVCAR-8 ovarian 57.6% | OVCAR-5 ovarian 77.4% | OVCAR-4 ovarian 44.8% | SK-OV-3 ovarian 64% | IGROV1 ovarian 12.5% | OVCAR-3 ovarian 43.4% | HS 578T breast 47.7% | NCI/ADR-RES ovarian 43.9%

C=C(CN1CC=CCC1)[C@@H]1CC[C@]2(COC(C)=O)CC[C@]3(C)[C@H](CC[C@@H]4[C@@]5(C)CC[C@H](O)C(C)(C)[C@@H]5CC[C@]43C)[C@@H]12
inactive: SR leukemia 90.4% | RPMI-8226 leukemia 84.2% | OVCAR-8 ovarian 96.1% | OVCAR-5 ovarian 132% | OVCAR-4 ovarian 92.2% | SK-OV-3 ovarian 115% | IGROV1 ovarian 112% | OVCAR-3 ovarian 100% | HS 578T breast 103% | NCI/ADR-RES ovarian 98.3%

CC(=O)OC[C@]12CCC(C)(C)C=C1[C@H]1CC[C@@H]3[C@@]4(C)CCCNC(C)(C)[C@@H]4CC[C@@]3(C)[C@]1(C)CC2
active: RPMI-8226 leukemia -4.32%
inactive: SR leukemia 13.7% | OVCAR-8 ovarian 71.9% | OVCAR-5 ovarian 96.7% | OVCAR-4 ovarian 41.8% | SK-OV-3 ovarian 90.5% | IGROV1 ovarian 43.6% | OVCAR-3 ovarian 30.7% | HS 578T breast 92.5% | NCI/ADR-RES ovarian 104%

O=C(Oc1ccc(CO[N+](=O)[O-])cc1)c1ccccc1
active: SR leukemia -45.7% | RPMI-8226 leukemia -53.1% | OVCAR-8 ovarian -83.7% | OVCAR-5 ovarian -81.2% | OVCAR-4 ovarian -77.1% | SK-OV-3 ovarian -90.4% | IGROV1 ovarian -80.2% | OVCAR-3 ovarian -97% | HS 578T breast -25.1% | NCI/ADR-RES ovarian -82%

Cc1c(C(C)(C)O)cn2ncnc(Oc3ccc(NC(=O)Nc4ccc(Cl)c(C(F)(F)F)c4)cc3)c12
active: SR leukemia -3.12%
inactive: RPMI-8226 leukemia 37% | OVCAR-8 ovarian 49.1% | OVCAR-5 ovarian 100% | OVCAR-4 ovarian 21% | SK-OV-3 ovarian 83.9% | IGROV1 ovarian 37.6% | OVCAR-3 ovarian 26.2% | HS 578T breast 49.4% | NCI/ADR-RES ovarian 64%

COc1cc(CNC(=O)CCCC/C=C/C(C)C)ccc1OCc1cn(-c2ccc([N+](=O)[O-])cc2)nn1
inactive: SR leukemia 62.2% | RPMI-8226 leukemia 61.8% | OVCAR-8 ovarian 82.9% | OVCAR-5 ovarian 99.1% | OVCAR-4 ovarian 87.2% | SK-OV-3 ovarian 76.7% | IGROV1 ovarian 90.4% | OVCAR-3 ovarian 92.7% | HS 578T breast 95.8% | NCI/ADR-RES ovarian 29%

O=C1C=C(Nc2ccccc2)c2ncccc2C1=O
active: SR leukemia -28.2% | RPMI-8226 leukemia -40.7% | OVCAR-8 ovarian -92.7% | OVCAR-5 ovarian -90.3% | OVCAR-4 ovarian -95.2% | SK-OV-3 ovarian -91.1% | IGROV1 ovarian -66.7% | OVCAR-3 ovarian -74.6% | HS 578T breast -8.31% | NCI/ADR-RES ovarian -24.8%

COc1ccc(Cn2cc(C(=O)Nc3cccnc3Nc3ccccc3)nn2)cc1
inactive: SR leukemia 94.9% | RPMI-8226 leukemia 96.3% | OVCAR-8 ovarian 101% | OVCAR-5 ovarian 107% | OVCAR-4 ovarian 95% | SK-OV-3 ovarian 112% | IGROV1 ovarian 102% | OVCAR-3 ovarian 118% | HS 578T breast 94.1% | NCI/ADR-RES ovarian 89.8%

Nc1nc(N)c2c(n1)NC(c1ccc(Cl)cc1)CC(c1cccc(Nc3ccncc3)c1)=N2 (stereo not given)
inactive: RPMI-8226 leukemia 55.9% | OVCAR-8 ovarian 39% | OVCAR-5 ovarian 90.4% | OVCAR-4 ovarian 73.8% | SK-OV-3 ovarian 84.2% | IGROV1 ovarian 41.6% | OVCAR-3 ovarian 82.3% | HS 578T breast 77.9% | NCI/ADR-RES ovarian 100%
active: SR leukemia 8.66%

CON1CCC[C@]2(C)[C@H]3CC[C@@H]4[C@H]5[C@@H](O)C(C)(C)CC[C@]5(CO)CC[C@@]4(C)[C@]3(C)CC[C@H]2C1(C)C
inactive: SR leukemia 88.4% | RPMI-8226 leukemia 89.1% | OVCAR-8 ovarian 95.2% | OVCAR-5 ovarian 102% | OVCAR-4 ovarian 100% | SK-OV-3 ovarian 90.1% | IGROV1 ovarian 103% | OVCAR-3 ovarian 104% | HS 578T breast 108% | NCI/ADR-RES ovarian 111%

CCCN1C(=O)/C(=c2\sc3n(c2=O)C2C(NN=3)N(CC)C(=O)N2CC)c2ccccc21 (stereo not given)
active: OVCAR-8 ovarian 7.65% | NCI/ADR-RES ovarian 0.109%
inactive: SR leukemia 17% | RPMI-8226 leukemia 21.9% | OVCAR-5 ovarian 27.5% | OVCAR-4 ovarian 48.8% | SK-OV-3 ovarian 43.7% | IGROV1 ovarian 16% | OVCAR-3 ovarian 12.4% | HS 578T breast 16.8%

Nc1ccccc1SC(CC(=O)c1ccccc1)c1ccc([N+](=O)[O-])cc1 (stereo not given)
inactive: OVCAR-8 ovarian 95.5% and 95.8% | OVCAR-5 ovarian 118% and 114% | OVCAR-4 ovarian 93.8% and 87.8% | SK-OV-3 ovarian 108% and 95% | IGROV1 ovarian 117% and 76.1% | OVCAR-3 ovarian 105% and 63.8% | HS 578T breast 103% and 105% | NCI/ADR-RES ovarian 98.2% and 91.9%
active: RPMI-8226 leukemia -1.33% and -0.234%
13.4% (inactive) and 2.29% (active): SR leukemia

Cc1nonc1-c1ccc2c(c1)OCO2
inactive: SR leukemia 104% | RPMI-8226 leukemia 94.1% and 91.7% | OVCAR-8 ovarian 98.2% and 96.7% | OVCAR-5 ovarian 111% and 121% | OVCAR-4 ovarian 108% and 97.2% | SK-OV-3 ovarian 97.3% and 107% | IGROV1 ovarian 108% and 116% | OVCAR-3 ovarian 101% and 105% | HS 578T breast 107% and 145% | NCI/ADR-RES ovarian 97.7%

CC(C)(C)c1cc(C(C)(C)c2ccccc2)cc(Cc2cc(C(C)(C)c3ccccc3)cc(C(C)(C)C)c2O)c1O
inactive: RPMI-8226 leukemia 91% | OVCAR-8 ovarian 97.9% | OVCAR-5 ovarian 91.8% | OVCAR-4 ovarian 90.2% | SK-OV-3 ovarian 105% | IGROV1 ovarian 96.5% | OVCAR-3 ovarian 106% | HS 578T breast 105% | NCI/ADR-RES ovarian 102%
active: SR leukemia -21.9%

Cc1ccc(C(=O)Nc2nc3c(s2)CN(Cc2ccccc2)CC3)cn1
inactive: SR leukemia 64% | RPMI-8226 leukemia 77.8% | OVCAR-8 ovarian 95.7% | OVCAR-5 ovarian 103% | OVCAR-4 ovarian 78.7% | SK-OV-3 ovarian 89.2% | IGROV1 ovarian 82.4% | OVCAR-3 ovarian 88.1% | HS 578T breast 98.3% | NCI/ADR-RES ovarian 70.5%

O=C(Nc1ccccc1C(=O)N/N=C(\c1ccccc1)c1ccccn1)c1ccccc1
active: SR leukemia 4.3% | NCI/ADR-RES ovarian 9.54%
inactive: RPMI-8226 leukemia 20.8% | OVCAR-8 ovarian 13.2% | OVCAR-5 ovarian 31.9% | OVCAR-4 ovarian 12.7% | SK-OV-3 ovarian 10.7% | IGROV1 ovarian 20.9% | OVCAR-3 ovarian 28% | HS 578T breast 65.2%

O=c1oc2c(Br)cc(Br)cc2cc1-c1cc(-c2ccc(-c3cc(-c4cc5cc(Br)cc(Br)c5oc4=O)nc(-c4cc5cc(Br)cc(Br)c5oc4=O)c3)cc2)cc(-c2cc3cc(Br)cc(Br)c3oc2=O)n1
inactive: SR leukemia 92.5% | RPMI-8226 leukemia 102% | OVCAR-8 ovarian 108% | OVCAR-5 ovarian 109% | OVCAR-4 ovarian 113% | SK-OV-3 ovarian 101% | IGROV1 ovarian 106% | OVCAR-3 ovarian 104% | HS 578T breast 90.7% | NCI/ADR-RES ovarian 98.1%

COc1ccc(N2CCN(S(=O)(=O)c3oc(-c4ccccc4)nc3C#N)CC2)cc1
inactive: RPMI-8226 leukemia 41.4% | OVCAR-8 ovarian 60.2% | OVCAR-5 ovarian 95.2% | OVCAR-4 ovarian 86.7% | SK-OV-3 ovarian 113% | IGROV1 ovarian 54.6% | OVCAR-3 ovarian 73.3% | HS 578T breast 104% | NCI/ADR-RES ovarian 91%
active: SR leukemia 6.1%

COc1ccc(C(=O)c2ccc(OC)c(OC)c2OC)cc1
active: OVCAR-3 ovarian -22.8% and -39.4% | HS 578T breast -9.55% and -14.2%
43.5% (inactive) and 8.36% (active): SR leukemia
inactive: RPMI-8226 leukemia 35.3% and 27.4% | OVCAR-8 ovarian 41.8% and 47.4% | OVCAR-5 ovarian 83.1% and 49.9% | OVCAR-4 ovarian 82.8% and 42.8% | IGROV1 ovarian 25.7% and 11.9%
18.5% (inactive) and -13.9% (active): NCI/ADR-RES ovarian
18% (inactive) and 3.38% (active): SK-OV-3 ovarian
